Only some compounds are listed: those with a hit (about 0.4% of all), similar ones and a draw of the others.
FMDV RLuc: Primary qHTS Assay for Foot and Mouth Disease Virus Antivirals against NCGC Sytravon and CBC Compound Libraries: Renilla Luciferase Signal. hit rate 0.32% among 120,000. FMDV replicon cells, Renilla luciferase signal. Potency, µM (series often up to 57.5 µM), usual class: inhibitors; note: nearly all actives have a fitted effect of over 55% in size
FMDV antiviral: Primary qHTS Assay for Foot and Mouth Disease Virus Antivirals against NCGC Sytravon and CBC Compound Libraries: Firefly Luciferase Signal. FMDV antiviral cell assay, firefly luciferase signal. Potency, µM (top dose mostly 57.5 µM), most hits filed as inhibitors. hit rate 0.23% among 120,000. AID 1745856, 2022; note: nearly all actives have a fitted effect of over 60% in size
Each line names hits and unclear results; the compound was inactive in the other large screens. Calls come from the whole dose curve.

CC1(C)CC(N=Cc2ccccc2O)CC(C)(C)N1	none
Cn1nc(CC(=O)NCc2ccc(F)cc2)c2ccccc2c1=O	FMDV RLuc inconclusive
O=C(CSCc1coc(-c2ccc(Cl)cc2)n1)N1CCCCC1	FMDV RLuc 20µM
CCC(=O)Nc1ccccc1-c1nc2ccccc2n(CC(=O)Nc2ccccc2)c1=O	none
COc1ccc(CCNC(=O)c2c(O)nc3c(C)cccn3c2=O)cc1OC	none
CC(c1ccccc1)N(C)C(=O)CSc1nc2ccccc2o1 (stereo not given)	none
CCOc1ccc(NC(=O)C(C)Oc2cc(C)cc(C)c2)c2cccnc12 (stereo not given)	none
CCc1ccc(-c2nc3cc(NC(=O)c4ccc(C)c(C)c4)ccc3o2)cc1	none
COc1cc(CN(C(=O)c2cccc(Cl)c2)c2ccccn2)cc(OC)c1OC	FMDV antiviral inconclusive
CCN(Cc1ccc(OC)cc1)Cc1cc(=O)oc2ccc(C)cc12	none
O=C(NCc1cccc(Cl)c1)c1cc2ccc3cccnc3c2[nH]1	none
CCOC(=O)c1ccc(Oc2nc(C)nc3c2oc2ccccc23)cc1	none
COc1ccc(-c2nc(Cn3ncc4ccccc4c3=O)co2)cc1	none
CC(Oc1ccc(F)cc1)C(=O)Nc1nc(-c2ccc(F)cc2)ns1 (stereo not given)	FMDV RLuc 22µM, FMDV antiviral 22µM
CCCCc1ccc(NC(=O)c2ccc3c(c2)CCN3S(=O)(=O)CC)cc1	FMDV RLuc 25.1µM, FMDV antiviral 8.91µM
CCCCNC(=O)c1cccc2cccnc12	none
Cc1nc(-c2ccc(CNC(=O)c3nccnc3N)s2)cs1	FMDV RLuc 8.9µM, FMDV antiviral inconclusive
Cc1cccc(NC(=O)c2ccc3nc(C)c(C)nc3c2)n1	none
CCS(=O)(=O)N1CCc2cc(C(=O)Nc3cccc(C(C)=O)c3)ccc21	none
C#CCNC(=O)CN1CCCC1C(=O)NCC(F)(F)F (stereo not given)	none
Cc1cc(C)c(OCC(=O)Nc2ccc3oc(C)nc3c2)c(C)c1	none
COc1ccc(CCNC(=O)c2cc(=O)c3ccccc3o2)cc1OC	none
Clc1ccc(-c2csc(NC3CC3)n2)cc1Cl	none
C=C(C)COc1ccc2c(C)c(CCC(=O)Nc3nccs3)c(=O)oc2c1	none
Cc1ccc(NC(=O)COC(=O)c2ccc3ccccc3n2)c(C)c1	FMDV RLuc 22µM, FMDV antiviral inconclusive
COc1ccccc1NC(=O)c1ccc(-c2nc(COc3ccc(C)cc3)c(C)o2)cc1	FMDV RLuc 25µM, FMDV antiviral inconclusive
CCC(N)(C(=O)O)c1cccc(Cl)c1 (stereo not given)	none
Cc1ccc(NC(=O)Cc2coc3ccc(C(C)C)cc23)cc1Cl	FMDV antiviral inconclusive
O=C(NCc1ccncc1)c1ccc(C2CCCCC2)cc1	FMDV RLuc 3.5µM, FMDV antiviral inconclusive
CCOC(=O)c1ccc(NS(=O)(=O)c2cc(Br)cc3c2N(C(C)=O)C(C)C3)cc1 (stereo not given)	FMDV antiviral 20µM
COc1ccc(NC(=O)c2c(NCc3cccs3)sc3c2CCCC3)cc1	FMDV RLuc 8.91µM
CN(CC(=O)NC(=O)NC1CCCC1)c1ccccc1	none
Cc1cccc(-n2nnnc2C2(N3CCCC3)CCCC2)c1	none
COc1ccc(-c2nnc(SCc3cc(=O)c4cc(C)cc(C)c4[nH]3)n2C)cc1	FMDV RLuc 4µM, FMDV antiviral inconclusive
Cc1cc(C)n(-c2ncnc3scc(-c4ccc(Cl)cc4)c23)n1	none
O=C(COC(=O)C12CC3CC(CC(Cl)(C3)C1)C2)NC(=O)c1cccc([N+](=O)[O-])c1	none
O=C(NC1CCCC1)c1ccc2c(c1)N(Cc1ccc(F)cc1)C(=O)c1ccccc1S2	none
COc1ccc(N(C(C)C(=O)Nc2ccccc2Sc2ccccc2)S(C)(=O)=O)cc1 (stereo not given)	none
CC(=O)N1CCN(Cc2coc(-c3ccc(Cl)cc3)n2)CC1	FMDV RLuc inconclusive
CCc1nn2c(=O)cc(CNc3ccccc3NC(=O)c3ccccc3)nc2s1	none
O=C(Nc1nc(C23CC4CC(CC(C4)C2)C3)cs1)c1ccncc1	FMDV RLuc 8.9µM, FMDV antiviral 14µM
CCNC(=O)N1CCN(CCCC(c2ccc(F)cc2)c2ccc(F)cc2)CC1	FMDV RLuc inconclusive
CCCCCCCCCCCCCCCC[N+](C)(C)C	none
O=C(COc1ccc(-n2cnnn2)cc1)Nc1cccc(S(=O)(=O)N2CCOCC2)c1	none
Cc1ccc(C(=O)C(C)OC(=O)c2ccc(Cl)c(N)c2)cc1 (stereo not given)	none
Cc1ccc(OCC(=O)Nc2nnc(SCc3cc(=O)c4ccccc4[nH]3)s2)cc1	none
CC(C)c1ccc(NC(=O)c2ccc3c(c2)CCN3S(=O)(=O)c2ccccc2)cc1	none
CC1=C2C(=O)CC(c3ccc(Cl)cc3)CC2=Nc2ccccc2N1 (stereo not given)	FMDV RLuc 10µM, FMDV antiviral 8.91µM
Cc1ccc2nc(-c3ccccc3)cc(C(=O)NCC(=O)NC3CC3)c2c1	none
COc1ccc(-c2nc(CS(=O)(=O)CC(=O)NCc3cccnc3)c(C)o2)cc1	none
O=C(CCc1c(-c2ccc(F)cc2)[nH]c2ccccc12)NC1CC1	none
COc1ccc(S(=O)(=O)N(C)C)cc1NC(=O)Cc1nn(C)c(=O)c2ccccc12	none
Clc1ccc(-c2csc3ncnc(Sc4nnc(C5CC5)o4)c23)cc1	FMDV RLuc 20µM, FMDV antiviral 25µM
COC(=O)c1ccc(NC(=O)C2CCN(c3oc(-c4ccco4)nc3C#N)CC2)cc1	none
Cc1cccc(Cn2c(NCCO)nc3c2c(=O)n(C)c(=O)n3C)c1	FMDV RLuc 11µM, FMDV antiviral inconclusive
Cn1c(=O)c2c(nc(NCCc3ccccc3)n2Cc2cccc(Br)c2)n(C)c1=O	none
COc1ccc(Nc2cc(C)nc(Nc3ccc(NC(=O)CC(C)(C)C)cc3)n2)cc1	FMDV RLuc 22µM, FMDV antiviral inconclusive
COc1ccccc1NC(=O)CSc1nc2ccsc2c(=O)n1C	FMDV RLuc 22.4µM, FMDV antiviral 22.4µM
CCCCCS(=O)(=O)c1oc(-c2cccs2)nc1S(=O)(=O)c1ccc(C)cc1	none
COc1ccc(C(=O)/C(=C/c2ccccn2)c2nc3ccccc3o2)cc1	FMDV RLuc 28µM
C[N+](CCOCc1ccccc1)(CCOCc1ccccc1)CCOCc1ccccc1	FMDV RLuc 28µM, FMDV antiviral inconclusive
CC(=O)C1(C)N(O)C(C)(C)C(c2ccc(Cl)c(C)c2)=[N+]1[O-] (stereo not given)	none
O=C(NC1CCCC1)c1ccc2c(c1)N(Cc1ccccc1)C(=O)c1ccccc1S2	FMDV RLuc inconclusive, FMDV antiviral 25µM
O=C(CN1CCN(c2ncccc2C(F)(F)F)CC1)NC1CC1	none
Cc1ccc(S(=O)(=O)N2CCc3cc(C(=O)Nc4ccc(C(F)(F)F)cc4)ccc32)cc1	none
CCc1ccc(OCC(=O)N(CC#N)C2CC2)cc1	none
CCC(C)NC(=O)N(C)C1CCN(c2ccc(Cl)cc2)CC1 (stereo not given)	FMDV RLuc 13µM, FMDV antiviral inconclusive
CCC(C)NC(=O)c1ccc(N(C)C2CCCCC2)cc1 (stereo not given)	none
Cc1cccc(Cn2c(NCCN3CCOCC3)nc3c2c(=O)n(C)c(=O)n3C)c1	none
Cc1ccc(NC(=O)C2CCCN2S(=O)(=O)c2ccc3c(c2)CCCC(=O)N3)cc1C (stereo not given)	FMDV RLuc 28µM, FMDV antiviral 35µM
Cc1cccc(CN2CCN(C(=O)c3n[nH]c(=O)c4ccccc34)CC2)c1	FMDV RLuc inconclusive, FMDV antiviral 14µM
COc1ccc(Oc2c(C)oc3cc(OS(C)(=O)=O)ccc3c2=O)cc1	FMDV RLuc inconclusive, FMDV antiviral 13µM
CC(=O)N1c2c(cc(Br)cc2S(=O)(=O)Nc2ccc(OC(F)(F)F)cc2)CC1C (stereo not given)	FMDV antiviral inconclusive

Screening results deposited in PubChem by National Center for Advancing Translational Sciences (NCATS).
